Measured values as given in PubChem BioAssay AID624405 (Broad Institute, 2012).
The whole screen tested about 1,900 compounds, of which about 250 (13%) were called active. Another 4% or so got no clear call; they are omitted.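 The calls were made as follows: active = fitted curve reaches 40% rescue activity at or below the top valid dose, in every test run; inconclusive = test runs disagree, some active and some inactive; inactive = every run misses the threshold or moves the wrong way.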 A selection follows. Entries with a potency or affinity are not part of this list.

test: rescue of simvastatin-induced ATP loss – cell-based, C2C12 myotubes, ATP luminescence, cherry pick, dose response (AID 624405); details: 48 h, scaled: DMSO wells 0, geranylgeraniol wells 100; series mostly up to 19.5 µM;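 also: myotubes are challenged with simvastatin at 10 µM to lower ATP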

Structure (SMILES) | outcome
COc1ccc(S(=O)(=O)Nc2ccc3c(c2)C(=O)N([C@@H](C)CO)C[C@@H](C)[C@H](CN(C)S(=O)(=O)c2ccc(F)cc2)OCCCC[C@@H](C)O3)cc1 | inactive
COc1ccc(C(=O)c2nc3c(n2O)CCCC3)cc1OC | inactive
Cc1ccc2nc(-c3cccc(NC(=O)c4ccc5c(c4)OCCO5)c3)oc2c1 | inactive
COc1ccc(-c2noc(CCCC(=O)NCCc3ccccc3)n2)cc1OC | inactive
Cc1ccc(-c2csc(-c3c[nH]c4ccccc34)n2)cc1 | inactive
CC(C)NC(=O)N(C)C[C@@H]1Oc2ccc(NC(=O)Nc3cccc4ccccc34)cc2CC(=O)N([C@@H](C)CO)C[C@@H]1C | inactive
O=C(NCC(=O)N(Cc1ccccc1)C(C(=O)NC1CCCCC1)c1ccco1)c1ccco1 (configuration not stated) | inactive
COc1ccc(CNS(=O)(=O)c2ccc3c(c2)CCN3C(=O)C2CCC2)cc1 | inactive
COc1ccc(CNC(=O)C2CCCN(S(=O)(=O)c3ccc4c(c3)CCCN4C(C)=O)C2)cc1 (configuration not stated) | inactive
C[C@@H]1CCCCO[C@@H](CN(C)S(=O)(=O)c2ccc(Cl)cc2)[C@H](C)CN([C@@H](C)CO)C(=O)c2cc(NS(C)(=O)=O)ccc2O1 | inactive
CC(C)COc1nc2ccccc2c(=O)n1OCC(=O)O | inactive
CC(C)C#Cc1ccc2c(c1)O[C@@H](CN(C)C(=O)C1CCC1)[C@@H](C)CN([C@@H](C)CO)S2(=O)=O | inactive
NNC(=O)c1nn(-c2ccc(Cl)cc2)cc1O | inactive
COc1ccc(-n2cnc3cc(NCc4cccs4)ccc32)cc1 | inactive
C[C@H](CO)N1C[C@H](C)[C@@H](CN(C)Cc2ccc(Cl)c(Cl)c2)Oc2ccc(NC(=O)CCC(F)(F)F)cc2CC1=O | inactive
O=S(=O)(NCC1CCN(S(=O)(=O)c2ccccc2)CC1)c1ccccc1 | inactive
Cc1ccc(S(=O)(=O)n2nc(-c3ccco3)nc2SCc2ccccc2)cc1 | inactive
CCOC(=O)[C@H]1[C@H]2COc3ccc(Cl)cc3[C@@H]2N2C(=O)c3ccccc3NC(=O)[C@@]12C | inactive
O=C(CNS(=O)(=O)c1ccc(Br)s1)N1CCN(c2ncccn2)CC1 | inactive
Cc1nc2ccc(S(=O)(=O)NCC(=O)N3CCCC(C)C3)cc2s1 (configuration not stated) | inactive
C[C@H]1CN([C@@H](C)CO)C(=O)Cc2cc(NC(=O)CCC(F)(F)F)ccc2O[C@@H]1CN(C)Cc1ccc(Oc2ccccc2)cc1 | inactive
COc1ccc(CCNC(=O)c2ccc(N3CCCC3=O)cc2)cc1 | inactive
COc1ccc(CNC(=O)CCOc2ccc(C(C)(C)C)cc2)cc1 | inactive
Cc1ccc(Cl)cc1NC(=O)COC(=O)CC1CC2CCC1C2 (configuration not stated) | inactive
COc1cccc(S(=O)(=O)N(C)C[C@H]2OCc3ccccc3-c3c(n(C)c4ccccc34)C(=O)N([C@H](C)CO)C[C@H]2C)c1 | inactive
COc1ccc(CN(C)C[C@@H]2Oc3ccc(NS(=O)(=O)c4ccccc4)cc3CC(=O)N([C@H](C)CO)C[C@H]2C)cc1 | inactive

Structure (SMILES) | outcome
CCOC(=O)N1CCN(c2ccccc2O)CC1 | inactive
CCOC(=O)N1CCN(C2CC(=O)N(c3ccc(Oc4ccccc4)cc3)C2=O)CC1 (configuration not stated) | inactive
C[C@@H]1CN([C@H](C)CO)C(=O)c2cc(NS(C)(=O)=O)ccc2O[C@@H](C)CCCCO[C@@H]1CN(C)Cc1ccc(Cl)c(Cl)c1 | inactive
COc1ccc(C(=O)N2C[C@H]3[C@@H](c4ccccc42)[C@@H](CO)N3Cc2ccccc2)cc1 | inactive
CCN(CC)c1nc(C#N)cc(-c2ccc(OC)cc2)n1 | inactive
C[C@H](CO)N1C[C@H](C)[C@@H](CN(C)C(=O)Nc2ccccc2)Oc2ncc(C#CC3CCCC3)cc2C1=O | inactive
C[C@H](CO)N1C[C@H](C)[C@@H](CN(C)C(=O)Nc2cccc3ccccc23)OCCCC[C@H](C)Oc2ccc(NC(=O)Nc3ccc4c(c3)OCO4)cc2C1=O | inactive
Cc1ccc(S(=O)(=O)Nc2ccc3c(c2)C(=O)N([C@H](C)CO)C[C@@H](C)[C@H](CN(C)Cc2ccc(Cl)c(Cl)c2)O3)cc1 | inactive
CCOC(=O)C1=C(C)Nc2ccccc2N=C1NC(=O)c1cccc(S(=O)(=O)N(C)C)c1 | inactive
COc1ccc(C(=O)N2C[C@@H]3[C@H](c4ccccc42)[C@H](CO)N3Cc2ccccc2)cc1 | inactive
COC(=O)C1(C(=O)OC)NOC2C(=O)N(c3ccc(Cl)cc3Cl)C(=O)C21 (configuration not stated) | inactive
C[C@@H](NC(=O)C[C@@H]1CC[C@@H]2[C@H](COC[C@H](O)CN2Cc2ccc(C(F)(F)F)cc2)O1)c1ccccc1 | inactive
COc1ccc(S(=O)(=O)Nc2ccc3c(c2)C(=O)N([C@H](C)CO)C[C@H](C)[C@H](CN(C)S(=O)(=O)c2ccc(F)cc2)OCCCC[C@H](C)O3)cc1 | inactive
CCC(C)(CCNC(=O)Cc1ccccc1)c1ccccc1OC (configuration not stated) | inactive
C[C@H](CO)N1C[C@H](C)[C@@H](CN(C)Cc2ccc(-c3ccccc3)cc2)Oc2ccc(NC(=O)Cc3ccccc3)cc2CC1=O | inactive
C[C@H]1CN([C@@H](C)CO)C(=O)Cc2cc(NC(=O)CCCCCC(=O)Nc3ccccc3N)ccc2O[C@@H]1CN(C)Cc1ccc(-c2ccccc2)cc1 | inactive
C[C@H](CO)N1C[C@H](C)[C@@H](CN(C)Cc2ccc(-c3ccccc3)cc2)Oc2ccc(NC(=O)CCCCCC(=O)Nc3ccccc3N)cc2CC1=O | inactive
Cc1noc(C)c1S(=O)(=O)Nc1ccc2c(c1)C(=O)N([C@@H](C)CO)C[C@@H](C)[C@@H](CN(C)S(=O)(=O)c1ccc(Cl)cc1)OCCCC[C@H](C)O2 | inactive
c1ccc2c(c1)CNC1(CCCCC1)C2 | inactive
COc1ccc(S(=O)(=O)Nc2ccc3c(c2)C(=O)N([C@@H](C)CO)C[C@@H](C)[C@@H](CN(C)C(=O)Nc2cccc4ccccc24)OCCCC[C@H](C)O3)cc1 | inactive
C[C@@H]1CN([C@H](C)CO)C(=O)Cc2cc(NC(=O)Nc3cccc4ccccc34)ccc2O[C@H]1CN(C)CC1CCCCC1 | inactive
COc1ccc(S(=O)(=O)Nc2cccc3c2O[C@@H](CN(C)Cc2ccc(Oc4ccccc4)cc2)[C@@H](C)CN([C@@H](C)CO)C3=O)cc1 | inactive
C[C@H]1CCCCO[C@H](CN(C)C(=O)C2CCCCC2)[C@@H](C)CN([C@@H](C)CO)C(=O)c2cc(NC(=O)NC3CCCCC3)ccc2O1 | inactive
C[C@H]1CCCCO[C@@H](CN(C)S(=O)(=O)c2ccc(Cl)cc2)[C@@H](C)CN([C@@H](C)CO)C(=O)c2cc(NS(C)(=O)=O)ccc2O1 | inactive
C[C@H](CO)N1C[C@H](C)[C@@H](CN(C)Cc2ccc(C(=O)Nc3ccccc3N)cc2)Oc2ccc(NC(=O)Nc3ccc(C(F)(F)F)cc3)cc2C1=O | inactive
C[C@@H]1CN([C@H](C)CO)C(=O)Cc2cc(N(C)C)ccc2O[C@H]1CN(C)Cc1ccc(C(=O)Nc2ccccc2N)cc1 | inactive

Structure (SMILES) | outcome
C[C@@H]1CN([C@@H](C)CO)C(=O)c2cc(NC(=O)Nc3ccc(C(F)(F)F)cc3)ccc2O[C@H]1CN(C)Cc1ccc(C(=O)Nc2ccccc2N)cc1 | inactive
C[C@@H]1CN([C@H](C)CO)C(=O)c2cc(NC(=O)Nc3ccc(C(F)(F)F)cc3)ccc2O[C@@H]1CN(C)Cc1ccc(C(=O)Nc2ccccc2N)cc1 | inactive
CC1=CCn2c(=O)c3ccccc3c(=O)n2C1 | inactive
CCOC(=O)c1cc2ccc(OC)c(OC)c2c(=O)s1 | inactive
COc1ccc(N(Cc2cc(=O)[nH]c3ccccc23)C(=O)c2ccco2)cc1 | inactive
Cc1cc(C(=O)COC(=O)CN=C2NS(=O)(=O)c3ccccc32)c(C)n1CCc1ccc(Cl)cc1 | inactive
Cc1ccnc2nc(C(=O)OCC(=O)c3ccccc3)nn12 | inactive
C[C@@H]1CN([C@H](C)CO)C(=O)c2cccc(NC(=O)C3CCCCC3)c2O[C@H]1CN(C)S(=O)(=O)c1ccc(Cl)cc1 | inactive
O=C(c1cnn2c(C(F)F)cc(-c3ccccc3)nc12)N1CCc2ccccc21 | inactive
CCC(C)NC(=O)Cn1c(=O)n(CCCC(=O)NCc2ccccc2Cl)c(=O)c2ccccc21 (configuration not stated) | inactive
CCOC(=O)c1cc(=O)n(Cc2ccccc2C)c2ccccc12 | inactive
C[C@H](CO)N1C[C@H](C)[C@H](CN(C)C(=O)Nc2cccc3ccccc23)OCCCC[C@H](C)Oc2ccc(NS(=O)(=O)c3ccc(Cl)cc3)cc2C1=O | inactive
C[C@@H]1CN([C@@H](C)CO)C(=O)c2cc(NC(=O)c3ccncc3)ccc2O[C@@H](C)CCCCO[C@@H]1CN(C)Cc1ccc(C(F)(F)F)cc1 | inactive
CC(=O)c1c(C)[nH]c(C(=O)CSc2nnc(C3CCCCC3)n2N)c1C | inactive
CC1CSc2nc3sc4c(c3c(=O)n21)CCCC4 (configuration not stated) | inactive
COc1cc2c(N3CCOCC3)cc(O)c(CC(=O)Nc3ccccc3)c2cc1OC | inactive
O=C(Oc1ccc(C(=S)N2CCOCC2)cc1Br)c1ccccc1F | inactive
C[C@@H]1CN([C@H](C)CO)S(=O)(=O)c2ccc(/C=C/c3ccccc3)cc2O[C@@H]1CN(C)C(=O)NC1CCCC1 | inactive
COc1ccc(S(=O)(=O)Nc2ccc3c(c2)CC(=O)N([C@@H](C)CO)C[C@H](C)[C@@H](CN(C)Cc2ccc(Cl)c(Cl)c2)O3)cc1 | inactive
Cc1ccc(S(=O)(=O)NNC(=O)c2snnc2C)cc1 | inactive
COC(=O)c1cn(Cc2ccc(C(F)(F)F)cc2)cc(F)c1=O | inactive
Cc1ccc(N2N=C(C(=O)O)CCC2=O)cc1Cl | inactive
CC(C(=O)NCC1CCCO1)n1cccc1C(=O)c1ccccc1 (configuration not stated) | inactive
C=C(C)C1CC=C(C)/C(=N/NC(=O)c2ccc(NC(=O)CC)cc2)C1 (configuration not stated) | inactive
COc1ccc(NC(=O)c2cc(-c3cccs3)on2)cc1 | inactive
